How the values were obtained:
Test in all cases: DAPPL (digital affinity profiling via proximity ligation, sequencing); 10 mM Tris-HCl pH 7.5, 50 mM NaCl, 1 mM DTT, 4% glycerol, room temperature, 30 min; GST-TFs on glutathione beads, 16-mer random dsDNA library, 0.1% formaldehyde crosslink after washing; high values mean tight binding
FEV = target: T1, FEV (Homo sapiens, UniProt Q99581 1-238); settings: protein: recombinant; tags: N-terminal GST; dsDNA, one strand shown
T1 sequence: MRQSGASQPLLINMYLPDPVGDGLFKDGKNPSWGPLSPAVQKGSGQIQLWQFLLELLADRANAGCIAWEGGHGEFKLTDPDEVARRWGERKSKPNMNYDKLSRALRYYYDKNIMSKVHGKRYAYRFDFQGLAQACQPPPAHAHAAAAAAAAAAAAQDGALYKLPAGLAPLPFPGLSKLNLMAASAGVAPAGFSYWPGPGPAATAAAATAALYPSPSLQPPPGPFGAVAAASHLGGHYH
Procedure, shortened: (§1)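 GST fusions of human transcription factors were expressed in yeast and captured with glutathione beads. Once given DNA barcodes and pooled alongside a tag-only sample, they were incubated for 30 min at room temperature with 200 nmole of a random double-stranded 16-mer DNA library in Tris/NaCl/DTT/glycerol buffer, then washed, crosslinked (0.1% formaldehyde), proximity-ligated, PCR-amplified and sequenced on an Illumina NextSeq500. The binding signal of each hexamer is its read frequency for a factor divided by its frequency for the tag-only sample.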

ETV5 = ETV5 (Homo sapiens, UniProt P41161 1-510); settings: protein: recombinant; tags: N-terminal GST; dsDNA, one strand shown
ETV5, sequence (P41161 whole entry): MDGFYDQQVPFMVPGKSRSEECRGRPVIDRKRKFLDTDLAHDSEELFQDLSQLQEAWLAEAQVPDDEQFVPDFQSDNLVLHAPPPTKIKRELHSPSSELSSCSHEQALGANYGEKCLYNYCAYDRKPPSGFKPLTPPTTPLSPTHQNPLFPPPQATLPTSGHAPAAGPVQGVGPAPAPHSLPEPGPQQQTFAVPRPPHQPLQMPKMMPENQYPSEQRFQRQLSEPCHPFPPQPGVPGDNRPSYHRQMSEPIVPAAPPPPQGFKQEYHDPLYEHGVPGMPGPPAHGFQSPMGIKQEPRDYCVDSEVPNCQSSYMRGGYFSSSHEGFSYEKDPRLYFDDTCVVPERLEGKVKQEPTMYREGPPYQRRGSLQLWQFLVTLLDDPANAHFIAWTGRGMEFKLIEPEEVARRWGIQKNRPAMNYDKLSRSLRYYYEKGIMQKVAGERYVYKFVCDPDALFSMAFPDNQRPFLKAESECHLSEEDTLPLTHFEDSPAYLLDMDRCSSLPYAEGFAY
Procedure, shortened: as §1

HSF1 = HSF1 (Homo sapiens, UniProt Q00613 1-529); settings: protein: recombinant; tags: N-terminal GST; chain copies: 3; dsDNA, one strand shown
HSF1, sequence (Q00613 whole entry): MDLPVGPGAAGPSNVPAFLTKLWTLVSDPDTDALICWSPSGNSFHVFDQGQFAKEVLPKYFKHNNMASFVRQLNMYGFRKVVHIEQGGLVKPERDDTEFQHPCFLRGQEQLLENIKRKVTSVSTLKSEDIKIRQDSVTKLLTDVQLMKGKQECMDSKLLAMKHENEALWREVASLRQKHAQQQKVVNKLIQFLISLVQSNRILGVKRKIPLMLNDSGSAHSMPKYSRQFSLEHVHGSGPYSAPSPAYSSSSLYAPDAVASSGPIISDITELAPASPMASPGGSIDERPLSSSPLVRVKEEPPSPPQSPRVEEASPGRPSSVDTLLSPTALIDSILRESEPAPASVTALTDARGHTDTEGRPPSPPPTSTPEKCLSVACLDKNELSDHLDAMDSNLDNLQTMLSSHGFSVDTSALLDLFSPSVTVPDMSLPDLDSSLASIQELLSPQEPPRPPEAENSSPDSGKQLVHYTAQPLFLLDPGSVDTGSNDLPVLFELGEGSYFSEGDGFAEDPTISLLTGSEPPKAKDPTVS
Procedure, shortened: as §1

SPIC = target: T2, SPIC (Homo sapiens, UniProt Q8N5J4 1-248); settings: protein: recombinant; tags: N-terminal GST; dsDNA, one strand shown
T2 sequence: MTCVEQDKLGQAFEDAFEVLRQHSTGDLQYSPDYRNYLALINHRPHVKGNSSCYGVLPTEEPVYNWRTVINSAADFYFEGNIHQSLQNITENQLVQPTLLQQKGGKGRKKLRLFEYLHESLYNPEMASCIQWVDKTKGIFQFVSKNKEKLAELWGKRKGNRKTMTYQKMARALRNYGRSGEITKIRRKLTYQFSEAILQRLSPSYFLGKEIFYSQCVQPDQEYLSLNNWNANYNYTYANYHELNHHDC
Procedure, shortened: as §1

ELF4 = ELF4 (Homo sapiens, UniProt Q99607 1-663); settings: protein: recombinant; tags: N-terminal GST; dsDNA, one strand shown
ELF4, sequence (Q99607 whole entry): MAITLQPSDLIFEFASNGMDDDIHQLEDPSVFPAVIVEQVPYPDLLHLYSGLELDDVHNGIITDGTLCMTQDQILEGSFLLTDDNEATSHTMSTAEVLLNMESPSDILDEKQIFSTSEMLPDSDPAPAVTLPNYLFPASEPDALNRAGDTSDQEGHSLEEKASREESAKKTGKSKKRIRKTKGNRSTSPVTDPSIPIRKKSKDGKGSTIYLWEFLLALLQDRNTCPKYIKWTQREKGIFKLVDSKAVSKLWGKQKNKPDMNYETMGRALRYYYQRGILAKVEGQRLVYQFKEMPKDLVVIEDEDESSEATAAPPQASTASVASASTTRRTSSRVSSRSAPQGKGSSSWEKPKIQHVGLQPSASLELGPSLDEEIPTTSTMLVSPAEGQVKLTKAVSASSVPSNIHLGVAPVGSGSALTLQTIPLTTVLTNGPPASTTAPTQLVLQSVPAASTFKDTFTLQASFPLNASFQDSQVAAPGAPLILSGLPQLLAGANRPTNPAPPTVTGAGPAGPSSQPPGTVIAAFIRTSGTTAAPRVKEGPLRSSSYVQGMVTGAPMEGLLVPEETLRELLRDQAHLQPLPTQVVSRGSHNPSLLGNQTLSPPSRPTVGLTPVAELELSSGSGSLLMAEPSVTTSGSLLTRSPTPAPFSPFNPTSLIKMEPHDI
Procedure, shortened: as §1

ELK4 = target: T3, ELK4 (Homo sapiens, UniProt P28324-2 1-405); settings: protein: recombinant; tags: N-terminal GST; dsDNA, one strand shown
T3 sequence: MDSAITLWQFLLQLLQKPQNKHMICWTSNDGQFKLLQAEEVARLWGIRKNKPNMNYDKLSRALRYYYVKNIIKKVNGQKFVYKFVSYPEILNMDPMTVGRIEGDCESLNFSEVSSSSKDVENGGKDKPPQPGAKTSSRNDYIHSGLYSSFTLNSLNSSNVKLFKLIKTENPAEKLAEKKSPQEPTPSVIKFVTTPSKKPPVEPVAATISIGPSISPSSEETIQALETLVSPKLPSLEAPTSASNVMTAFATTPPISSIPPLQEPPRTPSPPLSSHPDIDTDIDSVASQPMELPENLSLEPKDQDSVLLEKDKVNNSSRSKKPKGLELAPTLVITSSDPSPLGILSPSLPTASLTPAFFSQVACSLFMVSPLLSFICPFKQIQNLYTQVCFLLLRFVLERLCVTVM
Procedure, shortened: as §1

ETV2 = target: T4, ETV2 (Homo sapiens, UniProt O00321 1-342); settings: protein: recombinant; tags: N-terminal GST; dsDNA, one strand shown
T4 sequence: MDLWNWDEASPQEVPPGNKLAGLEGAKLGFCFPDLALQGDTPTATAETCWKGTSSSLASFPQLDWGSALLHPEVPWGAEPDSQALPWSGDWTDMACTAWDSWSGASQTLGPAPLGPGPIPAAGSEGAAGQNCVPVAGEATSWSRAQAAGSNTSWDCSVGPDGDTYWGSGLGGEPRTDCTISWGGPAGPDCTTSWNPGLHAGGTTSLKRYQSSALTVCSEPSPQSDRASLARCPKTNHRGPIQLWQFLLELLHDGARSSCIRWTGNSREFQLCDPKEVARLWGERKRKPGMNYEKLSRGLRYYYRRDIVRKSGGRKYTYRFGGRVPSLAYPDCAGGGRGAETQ
Procedure, shortened: as §1

ELF3 = target: T5, ELF3 (Homo sapiens, UniProt P78545 1-371); settings: protein: recombinant; tags: N-terminal GST; dsDNA, one strand shown
T5 sequence: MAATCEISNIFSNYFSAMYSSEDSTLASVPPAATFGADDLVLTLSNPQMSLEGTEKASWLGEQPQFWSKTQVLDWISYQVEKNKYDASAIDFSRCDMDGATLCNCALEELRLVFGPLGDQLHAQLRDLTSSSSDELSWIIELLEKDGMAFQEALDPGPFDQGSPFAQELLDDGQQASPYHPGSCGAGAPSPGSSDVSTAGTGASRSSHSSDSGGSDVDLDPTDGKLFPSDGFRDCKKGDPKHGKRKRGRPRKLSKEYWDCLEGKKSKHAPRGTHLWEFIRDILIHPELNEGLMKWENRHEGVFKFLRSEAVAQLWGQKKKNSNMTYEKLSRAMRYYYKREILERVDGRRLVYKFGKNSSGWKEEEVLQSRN
Procedure, shortened: as §1

CRX = CRX (Homo sapiens, UniProt O43186 1-299); settings: protein: recombinant; tags: N-terminal GST; dsDNA, one strand shown
CRX, sequence (O43186 whole entry): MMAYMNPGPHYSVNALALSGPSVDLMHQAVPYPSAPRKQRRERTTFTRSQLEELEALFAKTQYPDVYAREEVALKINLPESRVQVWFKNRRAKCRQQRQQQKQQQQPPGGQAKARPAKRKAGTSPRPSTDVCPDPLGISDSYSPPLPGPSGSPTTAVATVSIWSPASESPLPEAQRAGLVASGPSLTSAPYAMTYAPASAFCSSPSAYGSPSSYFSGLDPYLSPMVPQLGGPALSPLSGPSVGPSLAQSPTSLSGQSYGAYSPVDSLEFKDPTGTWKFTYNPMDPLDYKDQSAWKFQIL
Procedure, shortened: as §1

ETV1 = ETV1 (Homo sapiens, UniProt P50549 1-477); settings: protein: recombinant; tags: N-terminal GST; dsDNA, one strand shown
ETV1, sequence (P50549 whole entry): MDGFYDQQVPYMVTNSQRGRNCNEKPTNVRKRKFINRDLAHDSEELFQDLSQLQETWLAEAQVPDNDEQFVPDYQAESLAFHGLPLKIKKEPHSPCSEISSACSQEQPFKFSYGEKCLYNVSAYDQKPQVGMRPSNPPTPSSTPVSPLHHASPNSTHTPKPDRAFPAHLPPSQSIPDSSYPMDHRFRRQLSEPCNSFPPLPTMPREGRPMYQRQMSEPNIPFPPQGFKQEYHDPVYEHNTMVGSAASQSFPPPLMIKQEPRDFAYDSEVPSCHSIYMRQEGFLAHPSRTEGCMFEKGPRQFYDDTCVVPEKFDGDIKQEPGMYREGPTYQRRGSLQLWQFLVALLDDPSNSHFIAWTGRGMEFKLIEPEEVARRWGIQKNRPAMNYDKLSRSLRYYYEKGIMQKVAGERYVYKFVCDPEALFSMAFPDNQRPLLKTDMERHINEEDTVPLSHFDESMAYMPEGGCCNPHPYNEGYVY
Procedure, shortened: as §1

ACTAAA was tested, and the binding signal (FEV) was 1.24 fold enrichment (6-mer frequency, TF over GST control), the binding signal (ETV5) was 1.24 fold enrichment (6-mer frequency, TF over GST control) and the binding signal (HSF1) was 1.37 fold enrichment (6-mer frequency, TF over GST control). For the same sequence, the binding signal (SPIC) was 1.14 fold enrichment (6-mer frequency, TF over GST control), the binding signal (ELF4) was 1.31 fold enrichment (6-mer frequency, TF over GST control) and the binding signal (ELK4) was 1.4 fold enrichment (6-mer frequency, TF over GST control). The binding signal (ETV2) was 1.24 fold enrichment (6-mer frequency, TF over GST control), the binding signal (ELF3) was 1.33 fold enrichment (6-mer frequency, TF over GST control) and the binding signal (CRX) was 1.6 fold enrichment (6-mer frequency, TF over GST control). For the same sequence, the binding signal (ETV1) was 1.31 fold enrichment (6-mer frequency, TF over GST control).
For AATAGC, the binding signal (FEV) was 1.18 fold enrichment (6-mer frequency, TF over GST control), the binding signal (ETV5) was 1.19 fold enrichment (6-mer frequency, TF over GST control) and the binding signal (HSF1) was 1.07 fold enrichment (6-mer frequency, TF over GST control). The binding signal (SPIC) was 1.01 fold enrichment (6-mer frequency, TF over GST control), the binding signal (ELF4) was 1.15 fold enrichment (6-mer frequency, TF over GST control) and the binding signal (ELK4) was 1.19 fold enrichment (6-mer frequency, TF over GST control). The binding signal (ETV2) was 1.17 fold enrichment (6-mer frequency, TF over GST control), the binding signal (ELF3) was 1.23 fold enrichment (6-mer frequency, TF over GST control) and the binding signal (CRX) was 1.15 fold enrichment (6-mer frequency, TF over GST control). The binding signal (ETV1) was 1.13 fold enrichment (6-mer frequency, TF over GST control).
For TTTCGT, the binding signal (FEV) was 1.35 fold enrichment (6-mer frequency, TF over GST control), the binding signal (ETV5) was 1.41 fold enrichment (6-mer frequency, TF over GST control) and the binding signal (HSF1) was 1.48 fold enrichment (6-mer frequency, TF over GST control). For the same sequence, the binding signal (SPIC) was 1.36 fold enrichment (6-mer frequency, TF over GST control), the binding signal (ELF4) was 1.34 fold enrichment (6-mer frequency, TF over GST control) and the binding signal (ELK4) was 1.49 fold enrichment (6-mer frequency, TF over GST control). The binding signal (ETV2) was 1.32 fold enrichment (6-mer frequency, TF over GST control), the binding signal (ELF3) was 1.33 fold enrichment (6-mer frequency, TF over GST control) and the binding signal (CRX) was 1.43 fold enrichment (6-mer frequency, TF over GST control). For the same sequence, the binding signal (ETV1) was 1.38 fold enrichment (6-mer frequency, TF over GST control).
For TTAAAA, the binding signal (FEV) was 1.16 fold enrichment (6-mer frequency, TF over GST control), the binding signal (ETV5) was 1.14 fold enrichment (6-mer frequency, TF over GST control) and the binding signal (HSF1) was 1.87 fold enrichment (6-mer frequency, TF over GST control). The binding signal (SPIC) was 1.28 fold enrichment (6-mer frequency, TF over GST control), the binding signal (ELF4) was 1.19 fold enrichment (6-mer frequency, TF over GST control) and the binding signal (ELK4) was 1.27 fold enrichment (6-mer frequency, TF over GST control). The binding signal (ETV2) was 1.25 fold enrichment (6-mer frequency, TF over GST control), the binding signal (ELF3) was 1.24 fold enrichment (6-mer frequency, TF over GST control) and the binding signal (CRX) was 2.69 fold enrichment (6-mer frequency, TF over GST control). For the same sequence, the binding signal (ETV1) was 1.22 fold enrichment (6-mer frequency, TF over GST control).
CAATCT was tested, and the binding signal (FEV) was 1.2 fold enrichment (6-mer frequency, TF over GST control), the binding signal (ETV5) was 1.21 fold enrichment (6-mer frequency, TF over GST control) and the binding signal (HSF1) was 1.48 fold enrichment (6-mer frequency, TF over GST control). The binding signal (SPIC) was 1.19 fold enrichment (6-mer frequency, TF over GST control), the binding signal (ELF4) was 1.2 fold enrichment (6-mer frequency, TF over GST control) and the binding signal (ELK4) was 1.2 fold enrichment (6-mer frequency, TF over GST control). For the same sequence, the binding signal (ETV2) was 1.3 fold enrichment (6-mer frequency, TF over GST control), the binding signal (ELF3) was 1.19 fold enrichment (6-mer frequency, TF over GST control) and the binding signal (CRX) was 1.42 fold enrichment (6-mer frequency, TF over GST control). For the same sequence, the binding signal (ETV1) was 1.26 fold enrichment (6-mer frequency, TF over GST control).
With CTCTCA the binding signal (FEV) was 1.44 fold enrichment (6-mer frequency, TF over GST control), the binding signal (ETV5) was 1.35 fold enrichment (6-mer frequency, TF over GST control) and the binding signal (HSF1) was 1.2 fold enrichment (6-mer frequency, TF over GST control). For the same sequence, the binding signal (SPIC) was 1.21 fold enrichment (6-mer frequency, TF over GST control), the binding signal (ELF4) was 1.42 fold enrichment (6-mer frequency, TF over GST control) and the binding signal (ELK4) was 1.45 fold enrichment (6-mer frequency, TF over GST control). For the same sequence, the binding signal (ETV2) was 1.33 fold enrichment (6-mer frequency, TF over GST control), the binding signal (ELF3) was 1.47 fold enrichment (6-mer frequency, TF over GST control) and the binding signal (CRX) was 1.24 fold enrichment (6-mer frequency, TF over GST control). For the same sequence, the binding signal (ETV1) was 1.51 fold enrichment (6-mer frequency, TF over GST control).
In the case of ACACTT, the binding signal (FEV) is reported as 1.68 fold enrichment (6-mer frequency, TF over GST control), the binding signal (ETV5) is reported as 1.67 fold enrichment (6-mer frequency, TF over GST control) and the binding signal (HSF1) is reported as 1.11 fold enrichment (6-mer frequency, TF over GST control). For the same sequence, the binding signal (SPIC) was 1.71 fold enrichment (6-mer frequency, TF over GST control), the binding signal (ELF4) was 1.55 fold enrichment (6-mer frequency, TF over GST control) and the binding signal (ELK4) was 1.49 fold enrichment (6-mer frequency, TF over GST control). The binding signal (ETV2) was 1.58 fold enrichment (6-mer frequency, TF over GST control), the binding signal (ELF3) was 1.66 fold enrichment (6-mer frequency, TF over GST control) and the binding signal (CRX) was 1.16 fold enrichment (6-mer frequency, TF over GST control). The binding signal (ETV1) was 1.77 fold enrichment (6-mer frequency, TF over GST control).
In the case of TAATTA, the binding signal (FEV) is reported as 1.22 fold enrichment (6-mer frequency, TF over GST control), the binding signal (ETV5) is reported as 1.31 fold enrichment (6-mer frequency, TF over GST control) and the binding signal (HSF1) is reported as 1.81 fold enrichment (6-mer frequency, TF over GST control). The binding signal (SPIC) was 1.4 fold enrichment (6-mer frequency, TF over GST control), the binding signal (ELF4) was 1.23 fold enrichment (6-mer frequency, TF over GST control) and the binding signal (ELK4) was 1.17 fold enrichment (6-mer frequency, TF over GST control). The binding signal (ETV2) was 1.35 fold enrichment (6-mer frequency, TF over GST control), the binding signal (ELF3) was 1.3 fold enrichment (6-mer frequency, TF over GST control) and the binding signal (CRX) was 2.74 fold enrichment (6-mer frequency, TF over GST control). The binding signal (ETV1) was 1.33 fold enrichment (6-mer frequency, TF over GST control).
